In all, about 52,000 compounds went through this assay and about 1,700 (3.3%) were called active. No stated cut-off is given here; in the data, active means survival mostly below about 52% (no sharp cut-off); inactive means mostly above about 56%. What follows is part of a selection rich in actives, with near analogues and random picks from the rest.

The test system of this test is Wild type. Nature of the test: growth inhibition of S. aureus wild type versus tarO mutant, primary screen, teichoic acid synthesis inhibitors, RN4220, OD600 (AID 463173). To be noted: S. aureus RN4220 wild type/DeltatarO growth, OD600, 18 h, active compounds read low, screened at 18.75 µg/mL (by protocol).
`CCc1c(CN2CCN(c3ccc(F)cc3)CC2)csc1C`: the survival is 75% (inactive). Take `CCOC(=O)c1noc2ncn(CC(=O)Nc3cc(Cl)ccc3OC)c(=O)c12`: the survival is 76% (inactive). For `O=C(Nc1cc(-c2ccc(F)c(F)c2)no1)c1ccccc1F`, the survival is 92% (inactive). The same measure for `CCOC(=O)c1ccccc1NS(=O)(=O)c1c(-c2ccc(C)cc2)csc1C(=O)OC`: 134% (inactive); for `CC1=C(C(=O)Nc2ccccc2)C(c2ccc[nH]2)n2ncnc2N1` (stereo not drawn): -3% (active). In the case of `COc1ccc(CCNC(=O)c2cc(C)nc3c2c(C)nn3-c2ccccc2)cc1OC`, the survival was 76% (inactive). Consider `Cc1cccc(C(=O)NNc2ncnc3c2cnn3-c2ccc(C)cc2C)c1`, for which the survival was 124% (inactive).

With `CCCCn1c(C)nc2ccccc21`, the survival is 99% (inactive). The result for `Cc1sc2ncn(CC(=O)Nc3cccc(C(F)(F)F)c3)c(=O)c2c1S(=O)(=O)N1CCN(C)CC1` reads 75% (inactive); that for `CCn1cc(/C=C(\NC(=O)c2ccccc2Cl)C(=O)NCCCn2ccnc2)c2ccccc21`, 121% (inactive); that for `Cc1ccc(Cl)cc1N1CCN(C(=O)c2cn(C3CCCCC3)c(=O)c3c2c2ccccc2n3C)CC1`, 76% (inactive).

`Cc1cccc(CNC(=O)Cn2ccc3cc(S(=O)(=O)N4CCC(C)CC4)ccc32)c1`: the survival is 67% (inactive). The result for `CN(C)c1ccc(CNC(=O)CN2C(=O)CCn3nc(-c4cn(C)c5ccccc45)cc32)cc1` reads 53% (inactive).

As for `CC(C)OC(=O)CSc1nnc(-c2ccc(O)cc2)n1-c1ccccc1`, the survival was 116% (inactive). The result for `CCCCOc1ccc(S(=O)(=O)N2CCN(c3ccccc3OCC)CC2)cc1` reads 112% (inactive).

`CCn1cc(S(=O)(=O)c2ccccc2)c(=O)c2cc(F)c(F)cc21`: the survival was 82% (inactive). The result for `CCOC(=O)c1c(C)oc2c1cc(NS(=O)(=O)c1ccc(C)cc1)c1ccccc12` reads 86% (inactive); that for `Cc1ccc(Nc2c(-c3cc(Br)ccc3F)nc3cc(C)ccn23)cc1`, 0% (active). The result for `Cc1ccc(S(=O)(=O)NCC2CCC(C(=O)NCc3ccc(F)cc3)CC2)cc1` (stereo not drawn) reads 75% (inactive).

Take `Cc1cccc(C(=O)NCCc2nc3ccccc3n2CCC(C)C)c1`: the survival is 116% (inactive).

With `CC(Sc1nnc(-c2ccccc2)n1N)C(=O)O` (stereo not drawn), the survival was 109% (inactive). The result for `Cc1ccc2nc(N(CCCN(C)C)C(=O)c3ccc(Br)s3)sc2c1` reads 90% (inactive); that for `CCCOc1ccc(C2C(=O)N(C3CCC(C)CC3)CC(=O)N2CCC2=CCCCC2)cc1OC` (stereo not drawn), 87% (inactive). As for `CCOc1ccc(-c2cnc(NCc3cccc(Cl)c3)n2C)cc1`, the survival is 52% (inactive). On to `CCCCCn1c(=O)[nH]c2cc(C(=O)NCc3ccccc3)ccc2c1=O`, for which the survival is 83% (inactive). Regarding `Cc1ccc(-c2nn(CC(=O)NC3CCCC3)c3c2cnc2ccc(F)cc23)cc1C`, the survival was 74% (inactive). For `COC(=O)CSc1ncc2c(n1)-c1ccccc1N(Cc1cccc(F)c1)S2(=O)=O`, the survival was 70% (inactive). With `CC1=C(C(=O)NCc2cccc(Br)c2)C2(CCCCC2)OC1=O`, the survival was 82% (inactive).

As to `CCn1ccc2cc(S(=O)(=O)N3CCC(C(=O)NCc4ccc(OC(C)C)cc4)CC3)ccc21`, the survival is 69% (inactive). The same measure for `CCCCC1CCC(CCCC(C)CCC(=O)O)CC1` (stereo not drawn): -5% (active); for `COc1ccccc1CNC(=O)C1CCN(S(=O)(=O)c2cn(C)cn2)CC1`: -3% (active); for `Cc1[nH]c(=O)[nH]c(=O)c1CSCC(=O)O`: 108% (inactive).

For `O=C(COc1ccc(Cl)cc1)NCC(c1ccco1)S(=O)(=O)c1ccc(Cl)cc1` (stereo not drawn), the survival is 78% (inactive). As for `Cc1ccc(-n2c(SCC(=O)N3CCC(C)CC3)nc3c([nH]c4ccccc43)c2=O)cc1`, the survival was -6% (active). As for `CC(C)(C)OC(=O)N1CCC(c2c(C(=O)N3CCN(c4ncccn4)CC3)cnn2-c2cccc(F)c2)CC1`, the survival was 134% (inactive). Take `COc1ccc(N2C(=O)CSC23C(=O)N(Cc2ccccc2F)c2ccccc23)cc1Cl` (stereo not drawn): the survival was 68% (inactive). Regarding `Cc1cccc(-n2ncc(C(=O)Nc3ccc4c(c3)OCO4)c2C2CCN(C(=O)OC(C)(C)C)CC2)c1`, the survival was 89% (inactive). Consider `CCOC(=O)CNc1ncnc2c1nnn2C`, for which the survival was 22% (inactive). Consider `COc1ccc(-c2cc(C(=O)Oc3cccc(C)c3)c3ccccc3n2)cc1`, for which the survival is 3% (active).

As for `Cc1ccc(F)cc1NC(=O)Cn1c(C)cc(C)c(C#N)c1=O`, the survival is 131% (inactive).

On to `CCOc1ccc(Nc2c(S(=O)(=O)c3ccccc3)cnc3ccc(CC)cc23)cc1`, for which the survival is 4% (active). In the case of `Cc1ccc(N2CC(NC(=O)Cc3cccs3)CC2=O)cc1C` (stereo not drawn), the survival is 19% (inactive).

Consider `O=C(Nc1ccc2c(c1)N(C1CCCC1)C(=O)c1ccccc1S2)c1ccc(F)cc1`, for which the survival was 87% (inactive). For `CCOc1ccccc1N(C)C(=O)c1c2c(nc3ccccc13)C(=O)N(C1CCCCC1)C2`, the survival was 90% (inactive).

As for `COc1cccc(NC(=O)CSc2nc3c([nH]c4ccccc43)c(=O)n2-c2ccccc2)c1`, the survival is 67% (inactive).

As for `COc1ccc(CNC(=O)CCCn2ccc3cc(S(=O)(=O)N4CCCC4)ccc32)cc1`, the survival was 75% (inactive). Take `O=C(CS(=O)(=O)c1cccc2nsnc12)NCc1ccccc1Cl`: the survival is 136% (inactive). In the case of `Cc1cn2c(=O)cc(COc3cccc(NC(=O)c4ccccc4Cl)c3)nc2s1`, the survival was 88% (inactive). With `CN(C(=O)CCc1nc(-c2ccccc2F)no1)c1ccc(Cl)cc1`, the survival is 68% (inactive). Take `COc1ccc(N2CCN(C(=O)CN(c3cccc(C(F)(F)F)c3)S(C)(=O)=O)CC2)cc1`: the survival is 110% (inactive). `COc1ccc(-n2c(=O)c3ccccc3n(Cc3cccc(C)c3)c2=O)cc1`: the survival is 75% (inactive). For the compound `CC(C)c1ccc(Cn2c(COc3ccccc3)nc3ccccc32)cc1`, the survival is -1% (active). Regarding `O=C(CCCn1c(=O)[nH]c2ccc(Br)cc2c1=O)N1CCN(c2cccc(Cl)c2)CC1`, the survival is 6% (active). On to `CCn1c2c(c(=O)n3ncc(C(=O)Nc4ccc(F)cc4Cl)c13)CN(Cc1ccc(OC)cc1)CC2`, for which the survival is 14% (active). For the compound `CCOC(=O)c1cnc2ccc(OC)cc2c1NCCc1ccc(OC)c(OC)c1`, the survival is 78% (inactive).

Consider `COc1ccc(N2CC(NC(=O)c3ccco3)CC2=O)cc1` (stereo not drawn), for which the survival is 49% (inactive).

Turning to `O=C(Nc1ccc(F)c(F)c1)C1CCCN1S(=O)(=O)c1cccc2nsnc12` (stereo not drawn), the survival is 77% (inactive). `Cc1ccc(-c2csc(=Nc3ccccc3)n2CCCO)cc1`: the survival is -7% (active).

The values above are taken from PubChem BioAssay AID463173 (ICCB-Longwood Screening Facility, Harvard Medical School, 2010).
